Several values for one entry are separate records, joined by “and”; a condition that tells them apart may be missing. Identical values can stand only once. Compounds without any hit were thinned out: in the full panel of roughly 79,000, 15% have a hit. Where a structure was tested more than once in an assay, its records may differ in their call. Activity calls are given as the source filed them. Cut-off read from the data, not from the text of the source: active = growth inhibition above about 70%; inactive = the rest.
Assay: NCI Yeast Anticancer Drug Screen. Data for the bub3 strain (AID 167)
Conditions: S. cerevisiae bub3 mutant strain, at 1.2 µM, stronger effect = higher value
In short: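 Compounds were applied to a genetically altered yeast strain carrying a cell-cycle control defect. Growth inhibition was scored against vehicle-treated controls.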
In the case of `O=C(O)c1ccccc1.[Ag]`, the growth inhibition is reported as 93% (active). With `CC(=O)[O-].O=C([CH-]C(=O)c1ccccc1)c1ccccc1.O=C([CH-]C(=O)c1ccccc1)c1ccccc1.[Sm+3]` the growth inhibition was 16% (inactive). In the case of `C=C[C@H]1CN2CC[C@H]1C[C@@H]2[C@@H](O)c1ccnc2ccccc12`, the growth inhibition is reported as 3% (inactive). For `O=c1c2ccccc2[se]n1-c1cccnc1`, the growth inhibition was 8% (inactive). With `[Pt].c1ccc(P(CCP(c2ccccc2)c2ccccc2)CCP(c2ccccc2)c2ccccc2)cc1` the growth inhibition was 8% (inactive). For `CC12CCC(C1)C(C)(C)C2OC(=O)c1ccccc1N` (centres undefined), the growth inhibition was 0% (inactive). In the case of `OC1(c2ccccc2)CC2CCC(C1)N2CCCC(O)(c1ccccc1)c1ccccc1` (centres undefined), the growth inhibition is reported as 0% (inactive). For `COC(=O)C(F)C(Br)C(=O)OC` (centres undefined), the growth inhibition was 64% (inactive). With `CCCCCCCCCC[Se]C#N` the growth inhibition was 0% (inactive). For `CNCC(O)c1ccc(O)c(O)c1.[Pt].c1ccc([PH+](c2ccccc2)c2ccccc2)cc1.c1ccc([PH+](c2ccccc2)c2ccccc2)cc1`, the growth inhibition was 0% (inactive). In the case of `Nc1nc(N)c(-c2ccc(Cl)c(Cl)c2)c(CP(Cl)(Cl)(Cl)Br)n1`, the growth inhibition is reported as 10% (inactive). For `Cc1ccc(P(c2ccc(C)cc2)c2ccc(C)cc2)cc1`, the growth inhibition was 20% (inactive). For `CC1CC(C)CC(C)C(O)/C(C#N)=C/C=C/CC(C2CCCC2C(=O)O)OC(=O)CC(O)C(C)C1` (centres undefined), the growth inhibition was 93% (active).

Same assay, conditions: S. cerevisiae bub3 mutant strain, at 3.7 µM, stronger effect = higher value
In the case of `O=C(O)c1ccccc1.[Ag]`, the growth inhibition is reported as 101% (active). With `CC(=O)[O-].O=C([CH-]C(=O)c1ccccc1)c1ccccc1.O=C([CH-]C(=O)c1ccccc1)c1ccccc1.[Sm+3]` the growth inhibition was 19% (inactive). With `C=C[C@H]1CN2CC[C@H]1C[C@@H]2[C@@H](O)c1ccnc2ccccc12` the growth inhibition was -6% (inactive). In the case of `O=c1c2ccccc2[se]n1-c1cccnc1`, the growth inhibition is reported as 14% (inactive). For `[Pt].c1ccc(P(CCP(c2ccccc2)c2ccccc2)CCP(c2ccccc2)c2ccccc2)cc1`, the growth inhibition was 4% (inactive). For `CC12CCC(C1)C(C)(C)C2OC(=O)c1ccccc1N` (centres undefined), the growth inhibition was 3% (inactive). For `OC1(c2ccccc2)CC2CCC(C1)N2CCCC(O)(c1ccccc1)c1ccccc1` (centres undefined), the growth inhibition was 0% (inactive). In the case of `COC(=O)C(F)C(Br)C(=O)OC` (centres undefined), the growth inhibition is reported as 94% (active). For `CCCCCCCCCC[Se]C#N`, the growth inhibition was -2% (inactive). For `CNCC(O)c1ccc(O)c(O)c1.[Pt].c1ccc([PH+](c2ccccc2)c2ccccc2)cc1.c1ccc([PH+](c2ccccc2)c2ccccc2)cc1`, the growth inhibition was 1% (inactive). In the case of `Nc1nc(N)c(-c2ccc(Cl)c(Cl)c2)c(CP(Cl)(Cl)(Cl)Br)n1`, the growth inhibition is reported as 23% (inactive). With `Cc1ccc(P(c2ccc(C)cc2)c2ccc(C)cc2)cc1` the growth inhibition was 43% (inactive). With `CC1CC(C)CC(C)C(O)/C(C#N)=C/C=C/CC(C2CCCC2C(=O)O)OC(=O)CC(O)C(C)C1` (centres undefined) the growth inhibition was 98% (active).

Same assay, conditions: S. cerevisiae bub3 mutant strain, at 5.0 µM (retest, dose inferred, filed as 0.5), stronger effect = higher value
For `COC(COC(N)=O)C1=C(N2CC2)C(=O)C(C)=C(N2CC2)C1=O` (centres undefined), the growth inhibition was 42% (inactive). In the case of `Cc1nc(Cl)c(CBr)c(Cl)n1`, the growth inhibition is reported as 54% (inactive). With `C[n+]1[se]nc2cc(C(=O)c3ccccc3)ccc21` (tested in a mixture with another compound) the growth inhibition was 98% (active). In the case of `O=C(O)c1ccccc1.[Ag]`, the growth inhibition is reported as 100% (active) and -1% (inactive). In the case of `CC(=O)[O-].O=C([CH-]C(=O)c1ccccc1)c1ccccc1.O=C([CH-]C(=O)c1ccccc1)c1ccccc1.[Sm+3]`, the growth inhibition is reported as 52% (inactive). In the case of `CC(C)(Br)C(=O)C(Br)Br`, the growth inhibition is reported as 100% (active). In the case of `C=C[C@H]1CN2CC[C@H]1C[C@@H]2[C@@H](O)c1ccnc2ccccc12`, the growth inhibition is reported as -8% (inactive). With `[C-]#[O+].[C-]#[O+].[Ir].[O-]c1ccc2ccccc2c1N=Nc1ccccc1` the growth inhibition was -20% (inactive). With `O=C(Nc1ccccc1)OC(C[N+](=O)[O-])C(Cl)(Cl)Cl` (centres undefined) the growth inhibition was 2% (inactive). In the case of `O=c1c2ccccc2[se]n1-c1cccnc1`, the growth inhibition is reported as -28% (inactive). For `[Pt].c1ccc(P(CCP(c2ccccc2)c2ccccc2)CCP(c2ccccc2)c2ccccc2)cc1`, the growth inhibition was 4% (inactive). For `CC12CCC(C1)C(C)(C)C2OC(=O)c1ccccc1N` (centres undefined), the growth inhibition was 12% (inactive). For `CC(=O)[O][Hg][c]1cc2c(cc1O)Cc1cc([N+](=O)[O-])ccc1-2`, the growth inhibition was 99% (active). With `OC1(c2ccccc2)CC2CCC(C1)N2CCCC(O)(c1ccccc1)c1ccccc1` (centres undefined) the growth inhibition was 8% (inactive). With `ClC1=C(Cl)C(Cl)(Cl)SS1` the growth inhibition was 100% (active). With `COC(=O)C(F)C(Br)C(=O)OC` (centres undefined) the growth inhibition was 11% (inactive). In the case of `c1ccc2c(NCCCCCCNc3c4ccccc4nc4ccccc34)c3ccccc3nc2c1`, the growth inhibition is reported as 56% (inactive). With `c1ccc2c(NCCCCCCCCNc3c4ccccc4nc4ccccc34)c3ccccc3nc2c1` the growth inhibition was 68% (inactive). For `CN(Cc1ccccc1)CC(O)c1ccc(Cl)cc1` (centres undefined), the growth inhibition was 2% (inactive). In the case of `Br[C](Br)(Br)[Hg][c]1ccccc1`, the growth inhibition is reported as 100% (active). For `Cc1cc(N=Nc2ccccc2C)ccc1N`, the growth inhibition was 12% (inactive) and 41% (inactive). With `C/C(=N\N=C(/[Se])N1CC2CCC(CC2)C1)c1ccccn1` the growth inhibition was 51% (inactive). With `CCCCCCCCCC[Se]C#N` the growth inhibition was 4% (inactive). For `CNCC(O)c1ccc(O)c(O)c1.[Pt].c1ccc([PH+](c2ccccc2)c2ccccc2)cc1.c1ccc([PH+](c2ccccc2)c2ccccc2)cc1`, the growth inhibition was -18% (inactive). In the case of `CCN(CC)CC.CCOc1ccc(NC(=O)N=C=[N-])cc1.[CH-]1CCCCC1.[CH-]1CCCCC1.[CH-]1CCCCC1.[Cl-].[Sn+4]`, the growth inhibition is reported as 99% (active). In the case of `Cc1cc(N(C)C)c2ccccc2[n+]1CCCCCCCCCC[n+]1c(C)cc(N(C)C)c2ccccc21`, the growth inhibition is reported as 94% (active). With `CCC[CH2][Sn]1([CH2]CCC)[O]CC(CN2CCCC2)[O]1` (centres undefined) the growth inhibition was 36% (inactive). For `N#Cc1ccc([Se]c2ccccc2)cc1`, the growth inhibition was 40% (inactive). In the case of `O=c1ssc(Cl)c1Cl`, the growth inhibition is reported as 99% (active). For `Nc1nc(N)c(-c2ccc(Cl)c(Cl)c2)c(CP(Cl)(Cl)(Cl)Br)n1`, the growth inhibition was 45% (inactive). With `Cc1ccc(P(c2ccc(C)cc2)c2ccc(C)cc2)cc1` the growth inhibition was 43% (inactive). With `O=C(O)c1ccccc1[Se][Se]c1ccccc1C(=O)O` the growth inhibition was 49% (inactive). In the case of `CC1CC(C)CC(C)C(O)/C(C#N)=C/C=C/CC(C2CCCC2C(=O)O)OC(=O)CC(O)C(C)C1` (centres undefined), the growth inhibition is reported as 10% (inactive). In the case of `CCC[CH2][Pb]([Cl])([CH2]CCC)[CH2]CCC`, the growth inhibition is reported as 100% (active). For `CNC(Cc1ccccc1)c1ccc(OC)c(OC)c1` (centres undefined), the growth inhibition was 21% (inactive). In the case of `CC1C(=O)OCC1(C)O` (centres undefined), the growth inhibition is reported as 2% (inactive). For `O=C(Nc1ccccc1)c1cc([N+](=O)[O-])ccc1O`, the growth inhibition was 0% (inactive). With `N=P(c1ccccc1)(c1ccccc1)c1ccccc1` (tested in a mixture with another compound) the growth inhibition was -1% (inactive).

Reference: PubChem BioAssay (NCI)
